Test results taken from PubChem BioAssay (NCI).
This is part of a sample that, as a whole, favours compounds with a hit. Of some 83,000 tested, about 20% had one in any assay.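 Compound tested at a single concentration for 48 hours in 96-well plates; a percent growth value below 10 was scored as active.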 The source made the active and inactive calls.

Assays:
Assay in all cases: NCI-60 one-dose screen, 48 h (100 = growth as untreated, 0 = no growth, -100 = all killed)
Conditions in all cases: 10 µM unless noted
HCT-15 colon = test system: HCT-15 colon
HT29 colon = test system: HT29 colon
SNB-75 CNS = test system: SNB-75 CNS
SNB-19 CNS = test system: SNB-19 CNS
U251 CNS = test system: U251 CNS
PC-3 prostate = test system: PC-3 prostate
SK-MEL-5 melanoma = test system: SK-MEL-5 melanoma
UACC-62 melanoma = test system: UACC-62 melanoma
LOX IMVI melanoma = test system: LOX IMVI melanoma
SK-MEL-28 melanoma = test system: SK-MEL-28 melanoma
SK-MEL-2 melanoma = test system: SK-MEL-2 melanoma
EKVX NSCLC = test system: EKVX NSCLC
SN12C renal = test system: SN12C renal
UO-31 renal = test system: UO-31 renal
TK-10 renal = test system: TK-10 renal
A498 renal = test system: A498 renal
CCRF-CEM leukemia = test system: CCRF-CEM leukemia
MOLT-4 leukemia = test system: MOLT-4 leukemia

Measured: growth

NC(CCCC(N)C(=O)c1ccccc1)C(=O)O (configuration not stated)
inactive: HCT-15 colon 107% | HT29 colon 73.3% | SNB-75 CNS 97.1% | SNB-19 CNS 110% | U251 CNS 102% | PC-3 prostate 83.3% | SK-MEL-5 melanoma 107% | UACC-62 melanoma 99.9% | LOX IMVI melanoma 99.8% | SK-MEL-28 melanoma 103% | SK-MEL-2 melanoma 92.7% | EKVX NSCLC 101% | SN12C renal 104% | UO-31 renal 84.3% | TK-10 renal 86.7% | A498 renal 103% | CCRF-CEM leukemia 111% | MOLT-4 leukemia 94.5%

Cc1nc(N)nc(SCc2ccccc2)c1Br
inactive: HCT-15 colon 102% | HT29 colon 92.8% | SNB-75 CNS 87.3% | SNB-19 CNS 99.3% | U251 CNS 85.4% | PC-3 prostate 83.8% | SK-MEL-5 melanoma 88.4% | UACC-62 melanoma 75.8% | LOX IMVI melanoma 95.7% | SK-MEL-28 melanoma 106% | SK-MEL-2 melanoma 89.9% | EKVX NSCLC 85.7% | SN12C renal 91.6% | UO-31 renal 54.7% | TK-10 renal 112% | A498 renal 63.4% | CCRF-CEM leukemia 82.4% | MOLT-4 leukemia 63.7%

C#C[C@@]1(O)[C@@H](CO)O[C@@H](n2cc(C(F)(F)F)c3c(N)ncnc32)[C@@H]1O
inactive: SNB-19 CNS 10.7% | PC-3 prostate 14% | SK-MEL-28 melanoma 28.1% | TK-10 renal 12.5%
active: HCT-15 colon 3.11% | HT29 colon 0.254% | SNB-75 CNS -54.8% | U251 CNS 6.37% | SK-MEL-5 melanoma -65.5% | UACC-62 melanoma -1.29% | LOX IMVI melanoma -23.6% | SK-MEL-2 melanoma -52.9% | EKVX NSCLC 5.12% | SN12C renal 9.05% | UO-31 renal -35.4% | A498 renal -84.3% | CCRF-CEM leukemia 5.1% | MOLT-4 leukemia -8.68%

Cc1c(Cl)ccc2c(C(=O)Cl)cc(-c3ccccc3)nc12
inactive: HCT-15 colon 101% | HT29 colon 116% | SNB-75 CNS 97.4% | SNB-19 CNS 98.6% | U251 CNS 96.6% | PC-3 prostate 96% | SK-MEL-5 melanoma 96.5% | UACC-62 melanoma 92.7% | LOX IMVI melanoma 94.9% | SK-MEL-28 melanoma 103% | SK-MEL-2 melanoma 106% | EKVX NSCLC 95.6% | SN12C renal 99.9% | UO-31 renal 90.1% | TK-10 renal 105% | A498 renal 84.4% | CCRF-CEM leukemia 88.1% | MOLT-4 leukemia 96.2%

Cc1ccc(/C=C2/C(=O)Nc3cc(Cl)c(-c4csc(N)n4)cc32)cc1
inactive: HCT-15 colon 63.1% | HT29 colon 47.7% | SNB-75 CNS 52.4% | SNB-19 CNS 55.2% | U251 CNS 63.6% | PC-3 prostate 56.8% | SK-MEL-5 melanoma 40.8% | UACC-62 melanoma 50.7% | LOX IMVI melanoma 58.7% | SK-MEL-28 melanoma 82.7% | SK-MEL-2 melanoma 49.3% | EKVX NSCLC 62.1% | SN12C renal 81% | UO-31 renal 67.4% | TK-10 renal 115% | A498 renal 79.3% | CCRF-CEM leukemia 43.5% | MOLT-4 leukemia 51.3%

COc1ccc(/C=C/C(=O)c2ccc(NC(=O)CSc3nnc(-c4cc(OC)c(OC)c(OC)c4)o3)cc2)cc1
inactive: SK-MEL-2 melanoma 37.7% | TK-10 renal 78.8% | A498 renal 90.5%
active: HCT-15 colon -79.6% | HT29 colon -80.9% | SNB-75 CNS -89.7% | SNB-19 CNS -48.7% | U251 CNS -90.1% | PC-3 prostate -34.7% | SK-MEL-5 melanoma -84.2% | UACC-62 melanoma -46.3% | LOX IMVI melanoma -69.4% | SK-MEL-28 melanoma -21% | EKVX NSCLC -2.83% | SN12C renal -43.5% | UO-31 renal -85.3% | CCRF-CEM leukemia -1.51% | MOLT-4 leukemia -25.9%

S=C=NP1(N=C=S)=NP(N=C=S)(N=C=S)=NP(N=C=S)(N=C=S)=NP(N=C=S)(N=C=S)=N1 (configuration not stated)
inactive: HCT-15 colon 103% | HT29 colon 92.9% | SNB-75 CNS 80.7% | SNB-19 CNS 109% | U251 CNS 94.7% | PC-3 prostate 86.4% | SK-MEL-5 melanoma 98.6% | UACC-62 melanoma 97.7% | LOX IMVI melanoma 97.8% | SK-MEL-28 melanoma 107% | SK-MEL-2 melanoma 95.8% | EKVX NSCLC 95% | SN12C renal 102% | UO-31 renal 77.3% | TK-10 renal 110% | A498 renal 118% | CCRF-CEM leukemia 105% | MOLT-4 leukemia 57.9%

O=C1C(Cl)=C(Nc2cccc3cc4ccccc4nc23)C(=O)c2ccccc21
inactive: HCT-15 colon 41.4% | SNB-75 CNS 71.9% | SNB-19 CNS 44.6% | U251 CNS 41.8% | PC-3 prostate 42% | SK-MEL-5 melanoma 69.5% | UACC-62 melanoma 70.1% | LOX IMVI melanoma 33.9% | SK-MEL-28 melanoma 102% | SK-MEL-2 melanoma 44.2% | EKVX NSCLC 71.9% | SN12C renal 45.1% | UO-31 renal 25.7% | TK-10 renal 54.5% | A498 renal 46.5% | CCRF-CEM leukemia 64.8% | MOLT-4 leukemia 25.9%
active: HT29 colon 4.99%

CCN(CC)CCNCC(O)Cc1ccc(OC)cc1 (configuration not stated)
inactive: HCT-15 colon 112% | HT29 colon 77.4% | SNB-75 CNS 110% | SNB-19 CNS 98.9% | U251 CNS 94.5% | PC-3 prostate 76.2% | SK-MEL-5 melanoma 99.9% | UACC-62 melanoma 93.9% | LOX IMVI melanoma 103% | SK-MEL-28 melanoma 116% | SK-MEL-2 melanoma 96.4% | EKVX NSCLC 105% | SN12C renal 98.8% | UO-31 renal 82.6% | TK-10 renal 88% | A498 renal 109% | CCRF-CEM leukemia 83.9% | MOLT-4 leukemia 73.4%
